# Compound activity: PubChem, National Center for Advancing Translational Sciences (NCATS)
# Hits are enriched below; roughly 7.5% of the tested compounds scored in any of these assays.
# SMN2 splice enh = SMN2 splice variant enhancement | HEK293 SMN2-luciferase splicing reporter, luminescence, 30-36 h | Potency, µM (titrated, usually from 46.1 µM), inactives show at the highest dose activity change, positive = activation, hits mostly activators | AID 1458 | 210,000 tested, 2.8% active; note: % of control where 0% means no effect; nearly all actives have a fitted effect of over 55% in size
#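 HEK293 cells carry an SMN2 minigene-luciferase reporter in which exon 7 inclusion puts luciferase in frame. Cells were seeded at 2000 cells/well, attached for 10-12 hours, then exposed to compounds for 30-36 hours at 37C before ONE-Glo luminescence.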
# FLuc modulator = firefly luciferase modulation, counter-screen for miR-21 project; P08659; Potency, µM (series often up to 57.5 µM), for inactives: at the highest dose activity change, negative = inhibition, actives largely listed as inhibitors; AID 588342; 360,000 tested, 6.9% active; purified FLuc, Km substrates, luminescence inhibition;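 note: plate controls were vehicle for no effect and reference inhibitor for full effect; nearly all actives have a fitted effect of over 55% in size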
# Target sequence (P08659 whole entry, looked up): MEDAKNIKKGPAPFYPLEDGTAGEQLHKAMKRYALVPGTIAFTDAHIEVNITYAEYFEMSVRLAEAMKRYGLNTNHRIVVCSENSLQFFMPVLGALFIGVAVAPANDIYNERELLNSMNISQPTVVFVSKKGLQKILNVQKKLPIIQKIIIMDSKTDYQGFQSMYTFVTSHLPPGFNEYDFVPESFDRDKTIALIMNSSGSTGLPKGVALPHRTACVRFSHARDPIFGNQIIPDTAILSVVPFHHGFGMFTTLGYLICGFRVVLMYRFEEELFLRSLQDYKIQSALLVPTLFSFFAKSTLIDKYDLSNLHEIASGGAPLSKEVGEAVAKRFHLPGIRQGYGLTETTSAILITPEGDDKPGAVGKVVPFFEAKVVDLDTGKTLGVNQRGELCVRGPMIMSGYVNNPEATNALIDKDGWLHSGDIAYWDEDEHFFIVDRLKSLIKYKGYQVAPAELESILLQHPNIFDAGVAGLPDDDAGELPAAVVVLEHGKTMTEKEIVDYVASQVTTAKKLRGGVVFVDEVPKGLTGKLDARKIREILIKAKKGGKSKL
#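 Biochemical qHTS of compounds, final roughly 60 µM downward over six points, against 10 nM purified firefly luciferase using Km concentrations of substrates (10 uM D-luciferin, 10 uM ATP) in Tris acetate pH 7.5 buffer; luminescence output.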
# NPC1 prom act = activates the NPC1 promoter; Potency, µM (titrated, usually from 9.22 µM), without a hit: at the top dose activation, actives largely listed as activators; 320,000 tested, 2.4% active; Huh7 NPC1 promoter luciferase reporter, 24 h; note: % of control where 0% means no effect; nearly all actives have a fitted effect of over 60% in size
#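 Luminescence from an NPC1 promoter-driven luciferase reporter in stably transfected Huh7 cells was measured after 24 h compound treatment at 37 °C, followed by 10 min ambient incubation with luciferase detection reagent.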
# Rab9 promoter act = activators of Rab9 promoter. Huh7 Rab9 promoter-luciferase reporter, luminescence, 24 h. Potency, µM (series often up to 9.22 µM), for inactives: at the highest dose activation, negative = inhibition, most hits filed as activators. 320,000 tested, 2.8% active; note: % of control where 0% means no effect; nearly all actives have a fitted effect of over 60% in size
#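 Luminescence from Amplite-detected luciferase (10 minutes, ambient) reports Rab9 promoter activation. Before that, stable Rab9-luciferase Huh7 cells (1500/well, reduced-serum OP-MEM I plus 10% FBS) were exposed to compound for 24 hours at 37C.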
# ELG1 genotox = inducers of genotoxicity in HEK293T ELG1-luciferase cells. HEK293T ELG1-luciferase reporter, luminescence, 16 h. Potency, µM (doses to about 46 µM), for the others: top-dose activity change, positive = activation, hits mostly activators. 330,000 tested, 1.3% active. AID 504466; note: % of control where 0% means no effect; nearly all actives have a fitted effect of over 60% in size
#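 Genotoxic stress is detected as increased luminescence from luciferase-tagged ELG1 in HEK293T cells, measured with ONE-Glo after a 16 hr treatment at 37 °C.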
# Starred values were filed as active, the others as inactive; ? = inconclusive; . = no result shown; [ ] = remark or other dose. Calls come from the whole dose curve; as a rule, active = well fitted curve in the direction sought with a large enough effect; inconclusive = small, poorly fitted or top-dose-only effect, or another doubt; inactive = no such curve, though single readings can be large; an effect the other way counts as inactive or inconclusive. Potency is the fitted concentration of half-maximal effect.
SMILES,SMN2 splice enh,FLuc modulator,NPC1 prom act,Rab9 promoter act,ELG1 genotox
Oc1cccc2ccc(/C=C/c3ccccc3Cl)nc12,.,1.9µM*,?,4%,18µM*
N=c1oc2ccccc2cc1C(=O)Nc1cccc(F)c1,.,0.3µM*,3.2µM*,?,?
Cc1cc(C)n(-c2ccc(C(=O)Nc3sccc3C(N)=O)cc2)n1,13µM*,6.7µM*,?,?,?
O=C(c1ccc(Cl)cc1)N1CCn2c1nc1ccccc12,?,?,19%,?,9%
Cc1ccc(C)c(NC(=O)c2nc(-c3ccccc3)n(-c3ccccc3)n2)c1,-6%,0%,1%,1%,-12%
O=C(O)C(=O)/C(=C\c1ccc([N+](=O)[O-])cc1)c1ccc2ccccc2n1,13µM*,?,9%,?,20%
CCc1cc2c(=O)[nH]c(-c3ccccn3)nc2s1,10µM*,6µM*,4.5µM*,?,?
COc1ccc(C(=O)NCC(=O)c2ccccc2)cc1,.,12µM*,2.8µM*,3.5µM*,9.2µM*
COc1ccccc1NC(=O)CSc1nc2nc(C)cc(C)c2c(=O)[nH]1,3.5µM*,-1%,-2%,-3%,17%
COC(=O)/C(=C/c1c[nH]c2ccccc12)[N+](=O)[O-],.,19µM*,5%,12%,-2%
Cc1ccc(/C=C2/Sc3ccc(C(=O)NCCN4CCOCC4)cc3NC2=O)cc1,.,?,-3%,1%,4%
Cc1cccc(NC(=O)CSc2nc3c([nH]c4ccccc43)c(=O)n2-c2ccc(F)cc2)c1C,.,-1%,.,.,.
O=C(Nc1ccccc1Br)c1cc(S(=O)(=O)NC2CCCCC2)ccc1F,.,-8%,.,.,.
Cc1noc(/C=C/c2cccnc2)c1[N+](=O)[O-],.,2%,-21%,-16%,-12%
c1ccc(N2CCN(c3cnc4ccccc4n3)CC2)cc1,3.5µM*,3.4µM*,1.6µM*,1.1µM*,1%
O=C(Nc1nc2ccccc2[nH]1)c1ccc(Cl)c([N+](=O)[O-])c1,13µM*,?,-3%,-1%,?
COc1ccccc1CNC(=O)CN(C)c1nn2c(=O)cc(C)nc2s1,-1%,7%,.,.,.
O=C(c1cc2ccccc2oc1=O)N(c1ccc(Cl)cc1)C1C=CS(=O)(=O)C1 (stereo unspecified),-38%,3%,-3%,-4%,0%
Cc1ccccc1C(=O)Nc1cccc(-c2nc3cccnc3s2)c1,.,-6%,.,.,.
Cc1ccc(-n2c(CCC(=O)O)ccc2-c2cccs2)cc1C,-12%,12µM*,2%,-8%,2%
CCC(=O)c1ccc(/C=C/c2nc3ccccc3n2C)o1,3.2µM*,3.4µM*,0.5µM*,0.32µM*,-3%
O=C(COC(=O)c1cccnc1Cl)c1ccc(Cl)cc1Cl,-5%,0.76µM*,0%,-8%,-1%
Oc1ccccc1/C=C/c1noc(-c2ccccc2O)n1,?,1.9µM*,?,14%,5.8µM*
Cc1ccc(S(=O)(=O)N(C)C)cc1NC(=O)COC(=O)/C=C/c1ccc2ccccc2n1,.,8.5µM*,23%,19%,-3%
COC(=O)CCCC1=CC2=C(c3ccccc3)C(=O)C(C)(OC(=O)C3CCCC3)C(=O)C2=CN1CCCOC(C)C (stereo unspecified),0%[9.22 µM],.,.,.,.
SMILES,SMN2 splice enh,FLuc modulator,NPC1 prom act,Rab9 promoter act,ELG1 genotox
CCOc1ccc(/C=N/NC(=O)c2[nH]ncc2Br)c(O)c1,3.5µM*,2.1µM*,?,?,?
COc1cc(/C=N/Nc2cccc3cccnc23)cc(OC)c1O,?,2.7µM*,-2%,?,6%
CSCCC(=O)Nc1nc(-c2ccccn2)cs1,5%,?,1%,2%,-6%
CC(C)NS(=O)(=O)c1ccc2nc(NC(=O)c3cncc(Br)c3)sc2c1,.,19µM*,.,.,.
COc1ccc(-c2cc(C(C)=O)c(C)n2CCC(=O)Nc2ccc(C)cc2Cl)cc1,.,-5%,.,.,.
COc1cccc(NC(=S)NC(=O)/C=C/c2ccco2)c1,.,17µM*,5%,25%,?
O=C(CSc1ccc(-c2ccccn2)nn1)Nc1ccc(F)c(F)c1,.,13µM*,-1%,-10%,?
COc1cccc(NC(=O)Nc2ccc3c(c2)nc(C)n3C)c1,.,0.95µM*,0.71µM*,0.71µM*,?
Cc1nc(-c2ccc(NC(=O)c3ccco3)cc2)cs1,.,0.067µM*,?,?,0.21µM*
CC(C)C(=O)Nc1cccc(-c2nc3ccccc3c(=O)o2)c1,-3%,?,-1%,1%,3%
CC(=O)c1sc(-c2ccccc2)cc1N,.,?,-5%,12%,10%
Cc1ccc(Nc2ccc(C(=O)NC3CCCCC3)cn2)cc1,.,?,20%,19%,7%
N/C(=N\OC(=O)c1ccc(Cl)c(Cl)c1)c1cccnc1,-3%,8.5µM*,13%,10%,11%
COc1ccc(/C=N/Nc2cc(C)nc3ccc(Br)cc23)cc1,.,21µM*,0%,-4%[1.84 µM],-6%
O=C(Nc1ccc2ccccc2c1)c1ccccc1F,.,1.3µM*,0.5µM*,0.63µM*,2.6µM*
Cc1ccccc1CN1CCC(CNc2ncnc3onc(-c4ccc(Cl)cc4)c23)CC1,.,-2%,.,.,.
O=C(NCc1ccccc1)c1ccc(CSc2nc3cccnc3n2Cc2ccccc2)cc1,.,-14%,.,.,.
O=C(NNC(=O)c1cc(-c2ccncc2)nc2ccccc12)c1ccccc1F,.,24µM*,2%,1%,0%
COc1ccc(N/N=C(/Oc2ccc([N+](=O)[O-])cc2)C(C)=O)cc1,-9%,1%,-6%,-1%,6%
Cn1cc(C(=O)N/N=C/C(Br)=C\c2ccccc2)ccc1=O,15%,?,-7%,11%,14%
O=C(/C=C/c1ccoc1)c1ccccc1O,-7%,9.5µM*,-3%,-3%,?
Cc1cc(/C=C/c2ccc3cc(N(C)C)ccc3[n+]2C)c(C)n1-c1ccccc1,-95%,.,.,.,.
CCC1Oc2ccccc2N(CC(=O)NCCN2CCCC2)C1=O (stereo unspecified),.,0%,2%,9%,0%
COc1ccc(CCCc2nnc(SCC(=O)Nc3ccc(Cl)cc3)o2)cc1,-12%,1%,.,.,.
c1ccc(-c2noc(COc3ccc4c(c3)OCO4)n2)cc1,14µM*,2.1µM*,4µM*,2.8µM*,9.2µM*
CCCS/C(N)=N/N=C/c1cc(C)ccc1O,-14%,2.4µM*,3.2µM*,?,6.5µM*
COc1cccc(C(=O)Nc2ccc3c(c2)OCO3)c1OC,.,9.5µM*,1.4µM*,1.6µM*,?
COc1ccccc1-c1csc(NC(=O)c2ccc(N3C(=O)CCC3=O)cc2)n1,-15%,?,-4%,-11%,-6%
